High-throughput results (PubChem BioAssay)
NALP3 yeast inh = NALP3 inhibition in yeast; Yeast reconstituted NLRP3/ASC/caspase-1, beta-gal luminescence, 24 h; inhibition, % at 10 µM; AID 2825; 330,000 compounds, 0.39% hits;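 active means inhibition of 50% or more; inactive means inhibition below 50%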;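 further: plate controls were induced DMSO wells for no effect and uninduced yeast grown without galactose for full effect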
TIM10 inh = inhibits growth of TIM10 yeast strain; S. cerevisiae TIM10 strain growth, BacTiter-Glo luminescence, 24 h; inhibition, % at 10 µM; 330,000 compounds, 1.4% hits; AID 463195;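 active means inhibition of 40% or more at the single tested concentration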;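 further: wild-type TIM10 isogenic control strain grown at permissive 25 °C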
PfHsp90 yeast 2 = growth inhibition of yeast expressing Plasmodium Hsp90; S. cerevisiae expressing PfHsp90, BacTiter-Glo ATP, 48 h; yeast lacking PDR1 and PDR3 efflux regulators; inhibition, % at 9.4 µM; 310,000 compounds, 0.32% hits; AID 504621;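 active means every replicate shows inhibition above about 80%, whatever the replicate mean, limit read from the data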;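 further: 0% = DMSO neutral controls and 100% = 20 µM radicicol positive controls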
SKKanGAS inh = inhibitors of SKKanGAS S. pyogenes growth in kanamycin (SK-promoter or general growth effect); inhibition, % at 7.5 µM; 300,000 compounds, 1.3% hits; BacTiter-Glo, 6 h;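 active means mean replicate score, as percent of positive control median, at least 50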;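 further: strain carries kanamycin resistance gene driven by streptokinase promoter and grows in 40 µg/ml kanamycin; loss of luminescence reflects streptokinase promoter inhibition or plain growth inhibition; 0% = median of DMSO wells and 100% = positive control at its reference dose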
tim23-1 inh = inhibits growth of tim23-1 mutant yeast; S. cerevisiae tim23-1 growth, BacTiter-Glo luminescence, 24 h; inhibition, % at 20 µM; 330,000 compounds, 1.3% hits;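 active means growth inhibition of the mutant yeast at or above 50%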;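 further: temperature-sensitive mutant grown at 25 °C; plate controls were DMSO-treated mutant yeast for no effect and medium wells lacking yeast for full effect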
tim10-1 inh = inhibits growth of tim10-1 mutant yeast. S. cerevisiae tim10-1 ts strain growth, BacTiter-Glo, 24 h. inhibition, % at 20 µM. 330,000 compounds, 2.2% hits;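 active means inhibition of at least 40%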;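 further: mutant grown at 25 °C; 0% = DMSO wells with yeast and 100% = wells holding no yeast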
An asterisk follows results filed as active. An excerpt weighted towards active compounds, which were near 4.5% of everything screened.

`O=C1NC2(CCCCCC2)C(=O)N1Cc1cccc([N+](=O)[O-])c1` gave NALP3 yeast inh 7, TIM10 inh -7, PfHsp90 yeast 2 -26, SKKanGAS inh 6, tim23-1 inh 24 and tim10-1 inh 22.
Screening CSc1nnc(NC(=O)c2nc(S(=O)(=O)Cc3ccccc3)ncc2Cl)s1 returned NALP3 yeast inh 12, TIM10 inh 10, PfHsp90 yeast 2 14, SKKanGAS inh 2, tim23-1 inh 15 and tim10-1 inh 14.
For CC(=O)Nc1ccc(Nc2cc(C(C)C)nc3c(-c4ccccc4)c(C)nn23)cc1 the results were NALP3 yeast inh 20, TIM10 inh 24, PfHsp90 yeast 2 108*, SKKanGAS inh 88*, tim23-1 inh 45 and tim10-1 inh 33.
Screening Cc1ccccc1CC(=O)NCc1cccnc1 returned NALP3 yeast inh 10, TIM10 inh 6, PfHsp90 yeast 2 -8, SKKanGAS inh -4, tim23-1 inh -9 and tim10-1 inh -14.
For CC(NC(=O)c1ccc(Br)o1)C1CC2CCC1C2 (stereo not given) the results were NALP3 yeast inh 0, TIM10 inh 4, PfHsp90 yeast 2 -7, SKKanGAS inh 1, tim23-1 inh 15 and tim10-1 inh 28.
`CCCCn1c(N)c(N(CCOC)C(=O)c2cccc(N3C(=O)c4ccccc4C3=O)c2)c(=O)[nH]c1=O` gave NALP3 yeast inh 4, TIM10 inh 0, SKKanGAS inh -8, tim23-1 inh 11 and tim10-1 inh 7.
Screening Cc1ccc(C)c(NC(=O)CN(C)C(=O)c2ccc(S(=O)(=O)N3CCCCCC3)cc2)c1 returned NALP3 yeast inh 11, TIM10 inh 14, PfHsp90 yeast 2 8, tim23-1 inh 15 and tim10-1 inh -1.
For CC[N+]1(C)[C@@H]2CC[C@H]1CC(OC(=O)[C@H]1CCC(C(=O)OC3C[C@H]4CC[C@@H](C3)[N+]4(C)CC)(c3ccccc3)c3ccccc31)C2 (stereo not given in full) the results were NALP3 yeast inh 22, TIM10 inh -7, PfHsp90 yeast 2 3, tim23-1 inh -5 and tim10-1 inh -29.
Screening COc1cc(F)ccc1S(=O)(=O)N1CCN(Cc2ccccc2)CC1 returned NALP3 yeast inh 15, TIM10 inh -7, PfHsp90 yeast 2 -16, SKKanGAS inh -4, tim23-1 inh 18 and tim10-1 inh 4.
Screening CCCCCCCC(=O)C(C)C(=O)N(C)[C@H](Cc1ccc(OC)cc1)C(=O)N(C)[C@H](C(N)=O)C(C)C (stereo not given in full) returned NALP3 yeast inh 12, TIM10 inh 1, PfHsp90 yeast 2 10, tim23-1 inh 22 and tim10-1 inh 21.
`Cc1ccccc1C(=O)Nc1nnc(-c2ccc(F)cc2)o1` gave NALP3 yeast inh 15, TIM10 inh 14, PfHsp90 yeast 2 -39, SKKanGAS inh 61*, tim23-1 inh -9 and tim10-1 inh 5.
`Cc1ccc(-c2csc3ncn(CC#N)c(=O)c23)cc1C` gave NALP3 yeast inh 15, TIM10 inh -2, PfHsp90 yeast 2 -8, SKKanGAS inh 52*, tim23-1 inh 37 and tim10-1 inh 29.
CCCCCCCCOC(=O)c1cc([N+](=O)[O-])c(Sc2ncnc3nc[nH]c23)c([N+](=O)[O-])c1 was read as PfHsp90 yeast 2 107*.
Screening CC(C)c1ccc(OC(=O)c2ccc3c(=O)n4c(nc3c2)CCC4)cc1 returned NALP3 yeast inh 7, TIM10 inh 6, SKKanGAS inh 80*, tim23-1 inh -1 and tim10-1 inh 17.
`CCCCc1oc2ccccc2c1C(=O)c1cc(I)c(OCCN(CC)CC)c(I)c1` gave NALP3 yeast inh 12, TIM10 inh 15, PfHsp90 yeast 2 -89, SKKanGAS inh 106* and tim10-1 inh 17.
Screening Cc1ccc(C(=O)NC(=S)Nc2ccc(-c3ccc(CO)o3)cc2)cc1 returned NALP3 yeast inh 16, TIM10 inh 20, PfHsp90 yeast 2 -16, SKKanGAS inh 61*, tim23-1 inh 17 and tim10-1 inh 36.
For NC(=S)N/N=C/c1c(O)c(Br)cc2oc3c(c12)CCCC3 the results were NALP3 yeast inh 15, TIM10 inh 24, PfHsp90 yeast 2 -29, SKKanGAS inh 87*, tim23-1 inh 20 and tim10-1 inh 20.
For COc1ccc(-c2nnc(NC(=O)c3cc(Cl)ccc3Cl)o2)cc1 the results were NALP3 yeast inh 8, TIM10 inh 15, PfHsp90 yeast 2 -28, SKKanGAS inh 86*, tim23-1 inh 1 and tim10-1 inh 33.
Screening COc1ccccc1C(=O)Nc1nnc(-c2ccc(Cl)cc2)o1 returned NALP3 yeast inh 31, TIM10 inh 1, PfHsp90 yeast 2 -3, SKKanGAS inh 4, tim23-1 inh 28 and tim10-1 inh 8.
COCC1=C(C(=O)OC(C)OC(=O)OC(C)C)N2C(=O)[C@@H](NC(=O)/C(=N\OC)c3csc(N)n3)[C@H]2SC1 (stereo not given in full) was read as NALP3 yeast inh 13, TIM10 inh -5, PfHsp90 yeast 2 17, SKKanGAS inh 102*, tim23-1 inh 1 and tim10-1 inh -1.
COc1ccc(CC(=O)NC(c2ccccc2)c2ccc(C)cc2)c(OC)c1 (stereo not given) was read as NALP3 yeast inh 20, TIM10 inh 4, PfHsp90 yeast 2 -22, SKKanGAS inh 1, tim23-1 inh 19 and tim10-1 inh 20.
Screening CC1CCc2c(sc(NS(=O)(=O)c3ccccc3)c2C(=O)OC(C)C)C1 (stereo not given) returned NALP3 yeast inh -1, TIM10 inh 20, PfHsp90 yeast 2 10, SKKanGAS inh 95*, tim23-1 inh 7 and tim10-1 inh 32.
Screening Cc1cc(CSCc2ccc(Cl)cc2)no1 returned NALP3 yeast inh 13, TIM10 inh 1, PfHsp90 yeast 2 -30, SKKanGAS inh 4, tim23-1 inh 2 and tim10-1 inh 10.
For COc1ccccc1NC(=O)c1cc(C(=O)Nc2ccccc2OC)cc([N+](=O)[O-])c1 the results were NALP3 yeast inh 11, TIM10 inh -9, PfHsp90 yeast 2 1, SKKanGAS inh -8, tim23-1 inh -13 and tim10-1 inh -36.
CCc1nc(SCC(=O)N2c3ccccc3CC2C)c2c(C)c(C)sc2n1 (stereo not given) was read as NALP3 yeast inh 22, TIM10 inh -2, SKKanGAS inh 50*, tim23-1 inh 22 and tim10-1 inh -2.
Screening Cc1[nH]n(-c2ncc(-c3ccccc3)s2)c(=O)c1C(c1ccc(Br)cc1)C(C#N)C#N (stereo not given) returned NALP3 yeast inh 17, TIM10 inh 30, PfHsp90 yeast 2 -74, SKKanGAS inh 86*, tim23-1 inh 47 and tim10-1 inh 37.
CCN(CC)N=Nc1[nH]nc2nc(C)cc(C)c12 was read as NALP3 yeast inh 2, TIM10 inh 24, PfHsp90 yeast 2 110*, SKKanGAS inh 5, tim23-1 inh -2 and tim10-1 inh 29.
For CC1CN(C(=O)c2ccc(Cl)c(S(=O)(=O)NCc3ccco3)c2)CC(C)O1 (stereo not given) the results were NALP3 yeast inh 5, TIM10 inh 3, tim23-1 inh -7 and tim10-1 inh -14.
For COc1cccc(-c2nnc(NC(=O)c3ccc(S(=O)(=O)N4CC(C)OC(C)C4)cc3)o2)c1 (stereo not given) the results were NALP3 yeast inh 3, TIM10 inh 25, PfHsp90 yeast 2 -10, SKKanGAS inh 93*, tim23-1 inh 26 and tim10-1 inh 27.
